The values below come from PubChem BioAssay (NCATS).

Assay [1] is described as follows: AP1 Signaling Pathway (AID 357). Further: on the % scale 0 is the no-effect control and ±100 the full control effect. Conditions: ME-180 AP-1-bla reporter, EGF-induced, beta-lactamase ratio, 5 h; at 17.2 µM (top of the series) unless noted. The procedure, abridged:
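ME-180 cells with beta-lactamase reporter under AP-1 response element, stimulated with EC50 EGF; compounds tested in titration series, 5 h at 37 °C. CCF4 substrate added 2.5 h at room temperature; 460/530 nm emission ratio gave %activity and AC50.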

A short description of assay [2]: Stat Signaling Pathway (AID 446).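 Further: ME-180 cervical cancer cells given 40 pM IL-6 alongside compound; SIE-controlled beta-lactamase reporter measured as 460/530 nm FRET emission ratio; on the % scale 0 is the no-effect control and ±100 the full control effect.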 Conditions: ME-180 SIE beta-lactamase reporter, IL-6 stimulated, 5 h; at 17.2 µM (top of the series) unless noted. The procedure, abridged: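 Reporter line: ME-180 cervical carcinoma, SIE-beta-lactamase. Treatment: compound with 40 pM IL-6, 5 hrs, 37 C, in low-serum OPTI-MEM with 10 mM HEPES pH 7.3. Detection: 460/530 nm fluorescence.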

For assay [3], the target named is Glucocorticoid receptor (Homo sapiens) (UniProt P04150). In words: GR-GFP Redistribution (AID 450;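 active means compounds whose dose series gives a full or clear partial fitted curve of increased nuclear translocation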; further: potency means the concentration at half of the fitted maximal effect).
Chain of Glucocorticoid receptor (Homo sapiens) (P04150 whole entry, looked up): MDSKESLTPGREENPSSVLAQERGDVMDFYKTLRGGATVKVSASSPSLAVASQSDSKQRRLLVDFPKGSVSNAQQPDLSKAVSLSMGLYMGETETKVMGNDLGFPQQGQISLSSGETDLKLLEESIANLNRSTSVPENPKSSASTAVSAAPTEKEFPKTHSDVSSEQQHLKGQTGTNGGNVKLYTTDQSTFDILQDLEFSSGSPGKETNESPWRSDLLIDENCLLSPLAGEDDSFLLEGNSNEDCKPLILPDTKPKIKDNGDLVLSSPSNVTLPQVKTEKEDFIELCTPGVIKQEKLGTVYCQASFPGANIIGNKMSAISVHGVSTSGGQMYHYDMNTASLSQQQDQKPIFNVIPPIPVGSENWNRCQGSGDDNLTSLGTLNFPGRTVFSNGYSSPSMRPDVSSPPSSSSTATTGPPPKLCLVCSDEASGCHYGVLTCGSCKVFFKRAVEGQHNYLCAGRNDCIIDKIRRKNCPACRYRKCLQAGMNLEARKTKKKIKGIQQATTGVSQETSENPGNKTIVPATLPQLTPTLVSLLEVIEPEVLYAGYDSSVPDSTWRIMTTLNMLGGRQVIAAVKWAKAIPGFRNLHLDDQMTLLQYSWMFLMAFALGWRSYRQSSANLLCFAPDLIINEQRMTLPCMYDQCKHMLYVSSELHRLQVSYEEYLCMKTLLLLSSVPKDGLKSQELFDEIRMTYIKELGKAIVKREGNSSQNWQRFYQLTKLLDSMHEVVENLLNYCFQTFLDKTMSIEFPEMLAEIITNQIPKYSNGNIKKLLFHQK

Each structure is given as a SMILES string. Values without a mark were called inactive. Results filed as inconclusive are left out. The source made the active and inactive calls. Unless noted, the call rests on the fitted dose curve; in most records, active means well fitted curve in either direction with a large enough effect (not every such curve was filed as active); inconclusive means small, poorly fitted or top-dose-only effect, or another doubt; inactive means flat fitted curve, though single readings scatter. Bounds are passed on as bounds.

With `CCO/C(C)=N/n1c2nc3ccccc3nc2c2c(=O)n(Cc3ccccc3Cl)c(C)nc21`, in assay [1], the activity change, negative = inhibition is -30%. In addition, the activity, negative = inhibition in assay [2] was -8.13%. For the same compound, the Potency in assay [3] is above 20.6 µM.

For `CC1CN(C2CCN(C(=O)c3ccccc3Cl)CC2)CC(C)O1` (configuration not stated), the activity change, negative = inhibition in assay [1] is 6.4%. Further, the activity, negative = inhibition in assay [2] was 1.52%. For the same compound, in assay [3], the Potency is above 20.6 µM.

As to `C/C(=N\O)c1ccc2[nH]ccc2c1`, the activity change, negative = inhibition in assay [1] is 2.69%. In addition, in assay [2], the activity, negative = inhibition is 13.9%. The Potency in assay [3] was above 20.6 µM.

With `COc1ccc(Nc2cc(C)nc3ccccc23)cc1`, in assay [1], the activity change, negative = inhibition was 10.5%. Further, the activity, negative = inhibition in assay [2] is 5.77%. Further, the Potency in assay [3] was above 20.6 µM.

Take `Clc1ccc(-n2ncc3c(NCc4cccs4)ncnc32)cc1`: the activity change, negative = inhibition in assay [1] was 13.8%. Moreover, in assay [2], the activity, negative = inhibition was -14.7%. The Potency in assay [3] is above 20.6 µM.

Consider `CCCCc1nc(NCC2CCCO2)c(C#N)c2c1COC(C)(C)C2` (configuration not stated), for which the activity change, negative = inhibition in assay [1] was -26.3%. Also, in assay [2], the activity, negative = inhibition was 1.02%. The Potency in assay [3] is above 20.6 µM.

Consider `CCCCCNc1nc(N2CCCC2)c2c(c1C#N)CCN(C)C2`, for which the activity change, negative = inhibition in assay [1] is 3.36%. In assay [2], the activity, negative = inhibition was -7.71%. In addition, the Potency in assay [3] was above 20.6 µM.

As for `COc1ccc(/C=C/C2=NC(=C\N(C)C)/C(=O)O2)cc1`, the activity change, negative = inhibition in assay [1] is -4.1%. Besides, the activity, negative = inhibition in assay [2] is -0.663%. The Potency in assay [3] is above 20.6 µM.

As for `CCN(CC)C(=O)CSc1nc2ccccc2c(=O)n1CC1CCCCC1`, in assay [1], the activity change, negative = inhibition was -21.3%. Besides, in assay [2], the activity, negative = inhibition is -17.5%. Besides, the Potency in assay [3] is above 20.6 µM.

`COc1ccc(C2C(C#N)=C(SC)NC3=C2C(=O)CC(C)(C)C3)cc1` (configuration not stated): the activity change, negative = inhibition in assay [1] is -6.47%. For the same compound, the activity, negative = inhibition in assay [2] was -6.08%. Besides, in assay [3], the Potency is above 20.6 µM.

Regarding `Cc1ccsc1C1NC(=O)c2c(sc3c2CCCC3)N1` (configuration not stated), the activity change, negative = inhibition in assay [1] was -25.1%. The activity, negative = inhibition in assay [2] was -6.73%. Moreover, the Potency in assay [3] is above 20.6 µM.

Regarding `Oc1ccc(Br)cc1-c1cc(-c2ccccc2F)[nH]n1`, in assay [1], the activity change, negative = inhibition is 13.3%. The activity, negative = inhibition in assay [2] is -0.726%. Besides, the Potency in assay [3] was above 20.6 µM.

Consider `CCOC(=O)c1[nH]c2ccc(OC)cc2c1NC(=O)CCN1CCN(Cc2ccccc2)CC1`, for which the activity change, negative = inhibition in assay [1] was -6.55%. The activity, negative = inhibition in assay [2] was 4.87%. For the same compound, the Potency in assay [3] is above 20.6 µM.

With `COc1ccccc1-c1nn2c(-c3ccco3)nnc2s1`, the activity change, negative = inhibition in assay [1] is 0.523%. In assay [2], the activity, negative = inhibition was -5.72%. Moreover, the Potency in assay [3] was above 20.6 µM.

As for `COc1cccc(C(=O)c2sc(NC(C)C)nc2N)c1`, in assay [1], the activity change, negative = inhibition is -116% (active). For the same compound, the activity, negative = inhibition in assay [2] is -103% (active). Further, the Potency in assay [3] was above 20.6 µM.

In the case of `C=C(C)CSc1nnc2n(C)c(=O)c3c4c(sc3n12)CCC4`, the activity change, negative = inhibition in assay [1] is -2.43%. Further, the activity, negative = inhibition in assay [2] was 2.61%. For the same compound, the Potency in assay [3] was above 20.6 µM.

Turning to `N#Cc1c(N2CCOCC2)nc(N2CCCCC2)c2c1CCN(C1CCCCC1)C2`, the activity change, negative = inhibition in assay [1] was -8.29%. Moreover, the activity, negative = inhibition in assay [2] was 4.09%. Also, the Potency in assay [3] was above 20.6 µM.

With `O=S(=O)(c1ccc(Cl)cc1)N1CCC(N2CCCCCC2)CC1`, the activity change, negative = inhibition in assay [1] is 9.12%. Besides, in assay [2], the activity, negative = inhibition was 3.47%. Moreover, in assay [3], the Potency is above 20.6 µM.

Take `Cc1cccc(N(Cc2cc3ccccc3[nH]c2=O)C(=O)c2ccco2)c1C`: the activity change, negative = inhibition in assay [1] is -19.9%. Moreover, the activity, negative = inhibition in assay [2] was -17%. For the same compound, the Potency in assay [3] was above 20.6 µM.

With `CC(=O)O[C@H]1C(=O)[C@]2(C)[C@H]([C@H](OC(=O)c3ccccc3)[C@]3(O)C[C@H](OC(=O)[C@H](O)[C@@H](NC(=O)c4ccccc4)c4ccccc4)C(C)=C1C3(C)C)[C@]1(OC(C)=O)CO[C@@H]1C[C@@H]2O`, in assay [1], the activity change, negative = inhibition is -5.19%. Also, the activity, negative = inhibition in assay [2] is -2.52%. The Potency in assay [3] was above 20.6 µM.

As for `CCCCC(=O)C1CCN(Cc2ccccc2)CC1`, in assay [1], the activity change, negative = inhibition was 4.33%. Also, the activity, negative = inhibition in assay [2] is 3.33%. Further, the Potency in assay [3] is above 20.6 µM.

For the compound `COc1ccc(N/C=C(\C#N)c2nc3ccccc3n2C)c(OC)c1`, the activity change, negative = inhibition in assay [1] is -21.3%. In addition, in assay [2], the activity, negative = inhibition was -22%. Also, the Potency in assay [3] was above 20.6 µM.

On to `COc1nc(N(C)S(=O)(=O)c2ccc(C)cc2)nc(C)c1Cl`, for which, in assay [1], the activity change, negative = inhibition was -2.26%. Besides, in assay [2], the activity, negative = inhibition was 5.02%. In assay [3], the Potency was above 20.6 µM.

Take `Cc1ccc2[nH]c3c(c2c1)CN(C(=O)CN1CCCc2ccccc21)CC3`: the activity change, negative = inhibition in assay [1] is -22.5%. In addition, the activity, negative = inhibition in assay [2] is -11.3%. In addition, the Potency in assay [3] is above 20.6 µM.

On to `Cc1cc2c(c(=O)n1Cc1ccccn1)C(c1ccc3c(c1)OCO3)C(C#N)=C(N)O2` (configuration not stated), for which the activity change, negative = inhibition in assay [1] was -7.52%. For the same compound, in assay [2], the activity, negative = inhibition is -11.7%. Moreover, in assay [3], the Potency was above 20.6 µM.

As for `N#Cc1c(NCCCO)nc(-c2ccccc2)c2c1CCCC2`, in assay [1], the activity change, negative = inhibition is -2.16%. Besides, the activity, negative = inhibition in assay [2] is -5.59%. For the same compound, the Potency in assay [3] was above 20.6 µM.

`CCOC(=O)c1c(SC)nc(SC)c2c1CCC2`: the activity change, negative = inhibition in assay [1] is -12.6%. Further, the activity, negative = inhibition in assay [2] is -4.26%. In addition, the Potency in assay [3] is above 20.6 µM.

For `CCCn1c(SCC#N)nc2c(c1=O)C1(CCCC1)Cc1ccccc1-2`, the activity change, negative = inhibition in assay [1] is 13.8%. In addition, the activity, negative = inhibition in assay [2] was 2.26%. Further, the Potency in assay [3] was above 20.6 µM.

For the compound `COCCCNC(=O)c1c(N)n(/N=C/c2cccs2)c2nc3ccccc3nc12`, in assay [1], the activity change, negative = inhibition is 24.9%. In addition, the activity, negative = inhibition in assay [2] was 21.4%. In addition, the Potency in assay [3] was above 20.6 µM.
